About 1,100 (1.7%) of roughly 63,000 compounds were called active. This is one part of a sample in which actives are shown more often than they occur. Results with a measured potency or affinity are listed apart. Values without a mark were called inactive.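 The calls were made as follows: active = compounds whose percent cytotoxicity in the single-dose primary screen, scaled between solvent and toxic-drug controls, exceeds 50; inactive = the rest.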

The nature of this assay: viability loss of HPDE-C7K cells – cell-based, fluorescence, HTS, primary screen (AID 431).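 Also: 0% = DMSO solvent wells and 100% = doxorubicin-treated wells.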 The settings on record: HPDE-C7K KRASV12 cells, Alamar Blue viability, 48 h; at 10 µM; hits give high values. In general terms: Resazurin is reduced to fluorescent resorufin, in cell work by metabolically active cells.
Regarding `CCn1c(=O)cc(OCC(=O)Nc2cc(C)ccn2)c2ccccc21`, the cytotoxicity is -3.3%.

Regarding `Cc1cccc(Nc2nc(-c3ccccn3)cs2)n1`, the cytotoxicity was 10.2%.

As for `CCOC(=O)C1CCN(c2nc3ccccc3nc2C(C#N)C(=O)OC(C)COC)CC1` (stereo not given), the cytotoxicity was 6.6%.

Take `O=C(CSc1nnc(-c2ccco2)o1)N1CCOCC1`: the cytotoxicity is -5.8%.

Take `O=C(CCc1ccccc1)Nc1ccc(N2CCOCC2)cc1`: the cytotoxicity was 2.6%.

As for `COc1ccc(-c2nc3c(c(=O)n(C)c(=O)n3C)n2CC2CC(c3ccccc3)=NO2)cc1OC` (stereo not given), the cytotoxicity is 53.3% (active).

In the case of `O=C(COc1nncc2ccccc12)NCCC1=CCCCC1`, the cytotoxicity was -7.1%.

Consider `Cc1ccc(CCNc2ccccc2)c[n+]1[O-]`, for which the cytotoxicity is -10.6%.

For `CCOC(=O)Cc1csc(NC(=O)CSc2ncnc3c2cnn3-c2ccc(OC)cc2)n1`, the cytotoxicity was 4.2%.

Turning to `NC1=NC(c2ccccc2Cl)n2c(nc3ccccc32)N1` (stereo not given), the cytotoxicity was 0.6%.

On to `Clc1ccccc1CNc1ncnc2nc[nH]c12`, for which the cytotoxicity was -10.1%.

For `Cc1c(N=C2SCC(=O)N2c2c(C)n(C)n(-c3ccccc3)c2=O)c(=O)n(-c2ccccc2)n1C`, the cytotoxicity is 15.2%.

Take `COc1ccc(-c2nnn(CC(=O)N(C3CCCCC3)C(C)C(=O)NC3CCCC3)n2)cc1OC` (stereo not given): the cytotoxicity is -4.4%.

With `CCOc1cc(S(=O)(=O)NCCN2CCOCC2)c(C)cc1C`, the cytotoxicity was -17.8%.

For `Cc1nc(NC(=O)c2ccccc2)sc1-c1csc(N)n1`, the cytotoxicity is 58.6% (active).

With `CC1=C(C#N)c2nc(N)c(C#N)c(C)c2/C1=C\c1ccccc1`, the cytotoxicity is 107% (active).

For `C=CCNc1oc(Cc2cccc3ccccc23)nc1C#N`, the cytotoxicity is -8.6%.

Regarding `O=C(CN1CCN(C(=O)c2ccco2)CC1)Nc1ccccc1-c1ccccc1`, the cytotoxicity was 3%.

With `Cc1cc(O)cc(=O)n1Cc1ccco1`, the cytotoxicity was -8.3%.

Turning to `Cc1sc2nc3c4ccccc4c(NCc4ccco4)nn3c(=O)c2c1C`, the cytotoxicity was 66% (active).

In the case of `Cc1ccc(OCCN2CCN(C(=O)CCC(=O)Nc3nnc(C(C)C)s3)CC2)cc1`, the cytotoxicity was 14.3%.

Turning to `CC1(C)Cc2c(sc3c2c(=N)n(Cc2ccco2)c(=O)n3CC(=O)Nc2ccccc2)CO1`, the cytotoxicity was 8.6%.

Consider `c1ccc(Cn2nnnc2C(c2cccs2)N2CCOCC2)cc1` (stereo not given), for which the cytotoxicity is -11.8%.

Take `Clc1ccc(OCc2nn3c(C4CCCCC4)nnc3s2)cc1`: the cytotoxicity is 17.1%.

Take `O=C1c2ccccc2S(=O)(=O)N1Cc1nc2ccccc2s1`: the cytotoxicity is 3.2%.

As to `CC(C)OCCCNC(=O)c1ccc(NC(=O)C2CCCO2)cc1` (stereo not given), the cytotoxicity is -5.7%.

On to `CCCc1cc(=O)n2[nH]c(-c3cc(OC)c(OC)c(OC)c3)nc2n1`, for which the cytotoxicity was -9.7%.

For `CCOC(=O)C1=C(N2CCCCC2)c2cc3c(n2C1=O)CCCC3`, the cytotoxicity was 3.2%.

Consider `O=C(CSc1ncc(-c2ccccc2)nn1)NCc1ccco1`, for which the cytotoxicity is -13.8%.

Consider `Cc1cc(C)nc(/N=C2\NC(=O)CC(C(=O)O)N2c2ccc(Oc3ccccc3)cc2)n1` (stereo not given), for which the cytotoxicity was 3.8%.

Regarding `Cc1ccc(CNC(=O)CCS(=O)(=O)c2cccc3nonc23)cc1`, the cytotoxicity was -9.3%.

For the molecule `CCOC(=O)C1CCN(Cc2ccc(O)c3ncccc23)CC1`, the cytotoxicity was -4.5%.

For `COc1ccc(OC)c(-n2c(O)cnc2Nc2nc(C)cc(C)n2)c1`, the cytotoxicity was -6.2%.

`O=C(Nc1c(C(=O)NCc2ccco2)cnn1-c1ccccc1)c1cccc(F)c1`: the cytotoxicity was 7.2%.

Consider `COc1ccc(N=C2SC(CC(=O)Nc3ccc(OC)cc3OC)C(=O)N2C)cc1` (stereo not given), for which the cytotoxicity is -10.8%.

In the case of `COc1ccc(CCn2c(C)ccc2C)cc1OC`, the cytotoxicity was -8.8%.

Consider `CC(=O)N1CCN(c2ccc(Nc3ncnc4c3oc3ccccc34)cc2)CC1`, for which the cytotoxicity is 19.3%.

In the case of `O=C(c1ccncc1)N1CCN(C(=O)c2ccncc2)CC1`, the cytotoxicity is -16.4%.

As to `CCOC(=O)c1cccc(NC(=O)CSc2nnc(COc3ccccc3)n2CC)c1`, the cytotoxicity is -20.1%.

Consider `Cc1ccc(C)c(OCC(=O)Nc2ccc3c(c2)OCO3)c1`, for which the cytotoxicity was -3.1%.

Take `COc1cc(NC(=O)NCc2ccncc2)cc(OC)c1OC`: the cytotoxicity is -5.3%.

Turning to `O=C(Nc1ccccc1Cl)c1c(F)c(F)c(F)c(F)c1F`, the cytotoxicity was 0.3%.

Regarding `C=CCOc1nc2c(c(=O)n(C)c(=O)n2C)n1Cc1ccc(Cl)cc1`, the cytotoxicity is 64.6% (active).

For the molecule `COc1ccccc1OCc1nnc(SCC(=O)Nc2ccc(C)cc2)n1C`, the cytotoxicity is -9.9%.

For `N#Cc1c(N)oc(-c2ccccc2)c1-c1ccccc1`, the cytotoxicity was -9.5%.

For `CC1CCN(S(=O)(=O)c2ccc3[nH]cc(C(=O)NCCN4CCOCC4)c(=O)c3c2)CC1`, the cytotoxicity is 57.8% (active).

For the molecule `Cc1cc(C)nc(SCc2nnc(SCc3ccccc3Cl)o2)n1`, the cytotoxicity is -16.5%.

As for `O=C(c1ccco1)N1CCN(c2ncnc3c2cnn3-c2ccccc2)CC1`, the cytotoxicity was -0.8%.

For `O=C1N=c2ccccc2=C1c1sc(=S)n(CC2CCCO2)c1O` (stereo not given), the cytotoxicity was 20.6%.

As for `CC1=CC(C)(C)N2C(=O)C3(C(C#N)=C(N)Oc4cc(O)ccc43)c3cccc1c32` (stereo not given), the cytotoxicity is 74.3% (active).

For `O=C(NC1CCCC1)C(c1cccs1)N(C(=O)c1ccno1)c1ccccc1` (stereo not given), the cytotoxicity was 2.6%.

As to `O=C1[C@@H]2Cc3ccccc3CN2C(=O)N1c1cccc(F)c1`, the cytotoxicity is -8.3%.

Consider `Cc1cc(C)c(S(=O)(=O)N2CCN(CCO)CC2)c(C)c1`, for which the cytotoxicity is -4.9%.

Consider `CCOC(=O)c1[nH]c2c(c1C)C(=O)CC(c1ccc(OC)c(OC)c1)C2` (stereo not given), for which the cytotoxicity is -13.1%.

As to `CCN(CC)c1nc(-c2cccc(OC)c2O)nc2ccccc12`, the cytotoxicity is -8.4%.

Consider `CCOC(=O)c1c(C)[nH]c(C(=O)CN2C(=O)NC(C)(c3ccc(C)cc3)C2=O)c1C` (stereo not given), for which the cytotoxicity was 29.2%.

For `CCOC(=O)C1CCCN(c2nc3ccccc3nc2C(C#N)C(=O)OC(C)COC)C1` (stereo not given), the cytotoxicity was 31.8%.

In the case of `COc1cccc(-c2nnc(NC(=O)c3ccc(S(=O)(=O)N(CC(C)C)CC(C)C)cc3)o2)c1`, the cytotoxicity was 55.5% (active).

In the case of `CON(C)c1nc(Oc2ccc(=O)[nH]n2)nc(N(C)C)n1`, the cytotoxicity was -15.6%.

`COc1cccc(C2=CC(c3ccc(OC)c(OC)c3OC)n3nnnc3N2)c1` (stereo not given): the cytotoxicity was -4.5%.

`COCCOC(=O)C1=C(C)NC2=C(C(=O)CCC2)C1c1ccc(N(C)C)cc1` (stereo not given): the cytotoxicity was 3%.

On to `O=C(COC(=O)c1c2c(nc3ccccc13)CCCC2)Nc1ccc2c(c1)OCO2`, for which the cytotoxicity is 53.6% (active).

`Cc1cccc(N2CCN(c3cccc(C)c3)C2c2cccnc2)c1`: the cytotoxicity was 53.7% (active).

`COc1cc(NC(=O)Nc2ccccc2OC)c(OC)cc1NC(=O)CN1CCCCC1`: the cytotoxicity is 48.5%.

For `C=CCn1sc(N)c(C(=O)OCC)c1=S`, the cytotoxicity was 9%.

For the origin of these results see PubChem BioAssay AID431 (Sanford-Burnham Center for Chemical Genomics, 2006).
